The campaign covered roughly 1,300 compounds. About 240 (18%) were called active. About 8% were inconclusive and are not listed. No rule for the calls is given here. A selection follows. Measured potencies and affinities stand elsewhere.
assay: HepG2 cell cytotoxicity, dose response, cytotoxicity control, cherry-picked samples (AID 1159577); settings: HepG2 cytotoxicity counterscreen, plate reader; series mostly up to 19.5 µM

Q: Which outcome does the source give for `C[C@H](CO)N1C[C@H](C)[C@H](CN(C)C(=O)Nc2ccc(F)cc2)Oc2cc(/C=C/c3ccccc3)ccc2S1(=O)=O` here?
A: Its outcome is “inactive”.

Q: With `C[C@H](CO)N1C[C@H](C)[C@H](CN(C)C(=O)Nc2cc(F)ccc2F)Oc2cc(/C=C/c3ccccc3)ccc2S1(=O)=O` as the compound, how does the outcome read?
A: Its outcome is “inactive”.

Q: Which outcome does the source give for `C[C@@H]1CN([C@H](C)CO)S(=O)(=O)c2ccc(-c3ccncc3)cc2O[C@H]1CN(C)Cc1ccc(Oc2ccccc2)cc1` here?
A: Its outcome is “inactive”.

Q: For `Cc1ccc(-c2ccc3c(c2)O[C@@H](CN(C)Cc2cccnc2)[C@@H](C)CN([C@@H](C)CO)S3(=O)=O)cc1`, which outcome is on record?
A: Its outcome is “inactive”.

Q: Which outcome does the source give for `CCS(=O)(=O)N1CCC2(CC1)CN(Cc1ccc3c(c1)OCO3)[C@H](CO)c1[nH]c3cc(OC)ccc3c12` here?
A: Its outcome is “inactive”.

Q: For `CCC(=O)N1[C@H](CO)[C@@H](c2ccccc2-c2cccc(C)c2)[C@@H]1C#N`, which outcome is on record?
A: The outcome was “inactive”.

Q: Which outcome does the source give for `COc1ccccc1CNC(=O)C[C@H]1C[C@@H]2c3cc(NC(=O)Nc4ccc(C(F)(F)F)cc4)ccc3O[C@@H]2[C@@H](CO)O1` here?
A: Its outcome is “inactive”.

Q: For `CO[C@H]1CN(C)C(=O)c2cc(NC(=O)C3CC3)ccc2OC[C@H](C)N(Cc2cccc(F)c2)C[C@H]1C`, which outcome is on record?
A: The outcome was “inactive”.

Q: For `O=C(c1ccccc1)N1CC[C@@H]2[C@@H](CO)Nc3ccc(-c4ccc(F)cc4)cc3[C@@H]21`, which outcome is on record?
A: The outcome was “inactive”.

Q: Which outcome does the source give for `COc1ccc(C#Cc2ccc3c(c2)O[C@@H](CN(C)C(=O)Nc2cccc(OC)c2)[C@@H](C)CN([C@@H](C)CO)S3(=O)=O)cc1` here?
A: Its outcome is “inactive”.

Q: Which outcome does the source give for `Cc1ccccc1S(=O)(=O)N1[C@H](CO)[C@@H](c2ccc(C#CC3CCCCC3)cc2)[C@@H]1C#N` here?
A: The outcome was “inactive”.

Q: With `COCC(=O)N1CC2(C1)CN(Cc1cc(F)ccc1F)[C@H](CO)c1[nH]c3cc(OC)ccc3c12` as the compound, how does the outcome read?
A: Its outcome is “inactive”.

Q: With `CO[C@@H]1CN(C)C(=O)c2ccc(NC(=O)c3nc4ccccc4s3)cc2OC[C@H](C)N(Cc2ccncc2)C[C@@H]1C` as the compound, how does the outcome read?
A: Its outcome is “inactive”.

Q: Which outcome does the source give for `CO[C@@H]1CN(C)C(=O)c2cc(NC(=O)c3nc4ccccc4s3)ccc2OC[C@@H](C)N(Cc2ccccc2)C[C@H]1C` here?
A: The outcome was “inactive”.

Q: Which outcome does the source give for `CO[C@@H]1CN(C)C(=O)c2ccc(NC(=O)c3nc4ccccc4s3)cc2OC[C@H](C)N(Cc2cccnc2)C[C@@H]1C` here?
A: The outcome was “inactive”.

Q: With `CO[C@@H]1CN(C)C(=O)c2ccc(NC(=O)c3nc4ccccc4s3)cc2OC[C@@H](C)N(Cc2cccnc2)C[C@H]1C` as the compound, how does the outcome read?
A: The outcome was “inactive”.

Q: With `CC(=O)N1CC[C@@H]2[C@@H](CO)Nc3ccc(C#Cc4ccccc4F)cc3[C@@H]21` as the compound, how does the outcome read?
A: Its outcome is “inactive”.

Q: Which outcome does the source give for `C/C=C/c1ccc([C@@H]2[C@@H](CO)N(CC3CCCC3)C23CN(S(=O)(=O)CC)C3)cc1` here?
A: The outcome was “inactive”.

Q: With `COc1ccccc1CN1C[C@@H](C)[C@H](OC)CN(C)C(=O)c2ccc(NC(=O)Nc3ccccc3OC)cc2OC[C@H]1C` as the compound, how does the outcome read?
A: The outcome was “inactive”.

Q: Which outcome does the source give for `C[C@@H]1CN([C@H](C)CO)C(=O)c2cccc(NC(=O)CCCCCC(=O)Nc3ccccc3N)c2O[C@@H]1CN(C)S(=O)(=O)c1ccccc1` here?
A: The outcome was “inactive”.

Q: Which outcome does the source give for `Cc1ccccc1S(=O)(=O)N1[C@H](C#N)[C@@H](c2ccc(C#CC3CC3)cc2)[C@@H]1CO` here?
A: The outcome was “inactive”.

Q: For `C[C@H](CO)N1C[C@H](C)[C@@H](CN(C)C(=O)c2ccc(F)cc2)Oc2ncc(/C=C/c3ccccc3)cc2C1=O`, which outcome is on record?
A: The outcome was “inactive”.

Q: Which outcome does the source give for `C[C@@H]1CN([C@@H](C)CO)S(=O)(=O)c2ccc(C#CC3(O)CCCC3)cc2O[C@H]1CN(C)C(=O)c1ccccc1` here?
A: The outcome was “inactive”.

Q: Which outcome does the source give for `CN1c2ccc(-c3cccc(F)c3)cc2[C@@H]2[C@@H](CCN2C(=O)C2CC2)[C@@H]1CO` here?
A: Its outcome is “inactive”.

Q: With `N#C[C@H]1[C@@H](c2ccccc2-c2ccccc2F)[C@@H](CO)N1C(=O)C1CCOCC1` as the compound, how does the outcome read?
A: The outcome was “inactive”.

Q: With `CO[C@H]1CN(C)C(=O)c2ccc(NC(=O)Nc3ccc(C(F)(F)F)cc3)cc2OC[C@H](C)NC[C@H]1C` as the compound, how does the outcome read?
A: The outcome was “inactive”.

Q: With `CO[C@@H]1CN(C)C(=O)c2ccc(NC(=O)Nc3ccc(C(F)(F)F)cc3)cc2OC[C@@H](C)NC[C@@H]1C` as the compound, how does the outcome read?
A: The outcome was “inactive”.

Q: With `CO[C@H]1CN(C)C(=O)c2ccc(NC(=O)Nc3ccc(C(F)(F)F)cc3)cc2OC[C@@H](C)NC[C@@H]1C` as the compound, how does the outcome read?
A: Its outcome is “inactive”.

Q: Which outcome does the source give for `CO[C@@H]1CN(C)C(=O)c2ccc(NC(=O)Nc3ccc(C(F)(F)F)cc3)cc2OC[C@H](C)NC[C@H]1C` here?
A: The outcome was “inactive”.

Q: For `Cc1ccc(-c2ccccc2[C@H]2[C@@H](C#N)N(C(=O)NC3CCCC3)[C@H]2CO)cc1`, which outcome is on record?
A: Its outcome is “inactive”.

Q: Which outcome does the source give for `COc1ccc(S(=O)(=O)N(C)C[C@@H]2Oc3cc(-c4ccccc4OC)ccc3S(=O)(=O)N([C@H](C)CO)C[C@H]2C)cc1` here?
A: Its outcome is “inactive”.

Q: With `CCCC(=O)Nc1ccc2c(c1)OC[C@H](C)N(Cc1ccc(-c3ccccn3)cc1)C[C@H](C)[C@H](OC)CN(C)C2=O` as the compound, how does the outcome read?
A: The outcome was “inactive”.

Q: With `CO[C@@H]1CN(C)C(=O)c2ccc(NC(=O)C3CC3)cc2OC[C@@H](C)N(Cc2cccc(F)c2)C[C@H]1C` as the compound, how does the outcome read?
A: Its outcome is “inactive”.

Q: For `CCC(=O)Nc1ccc2c(c1)C(=O)N(C)C[C@H](OC)[C@H](C)CN(Cc1cccc(F)c1)[C@@H](C)CO2`, which outcome is on record?
A: Its outcome is “inactive”.

Q: For `COc1ccc(CN(C)C[C@@H]2OCc3cn(nn3)CCCC(=O)N([C@H](C)CO)C[C@H]2C)cc1`, which outcome is on record?
A: Its outcome is “inactive”.

Q: With `COc1ccccc1CN1C[C@@H](C)[C@H](OC)CN(C)C(=O)c2cc(NC(=O)Nc3ccccc3OC)ccc2OC[C@H]1C` as the compound, how does the outcome read?
A: The outcome was “inactive”.

Q: Which outcome does the source give for `C[C@@H]1CN([C@H](C)CO)S(=O)(=O)c2ccc(C#Cc3ccccc3F)cc2O[C@H]1CN(C)C(=O)c1ccc2c(c1)OCO2` here?
A: Its outcome is “inactive”.

Q: For `COc1cccc(C(=O)Nc2ccc3c(c2)C(=O)N(C)C[C@@H](OC)[C@H](C)CN(CCc2ccccc2)[C@H](C)CO3)c1`, which outcome is on record?
A: The outcome was “inactive”.

Q: With `C/C=C/c1ccc2c(c1)[C@H]1[C@H](CCN1C(=O)c1ccc(F)cc1)[C@H](CO)N2` as the compound, how does the outcome read?
A: Its outcome is “inactive”.

Q: For `O=C(Nc1ccccc1F)N1C[C@@H]2[C@H](c3ccccc31)[C@H](CO)N2C(=O)C1CCOCC1`, which outcome is on record?
A: Its outcome is “inactive”.

Q: Which outcome does the source give for `COc1ccc2c3c([nH]c2c1)[C@@H](CO)N(Cc1cc(F)ccc1F)CC31CN(C(=O)C2CCC2)C1` here?
A: The outcome was “inactive”.

Q: With `CN(C)C(=O)c1ccc(-c2cccc(-c3nc(C(=O)NC4CCCC4)cc4c3[C@H](CCO)N([S@@](=O)C(C)(C)C)C4)c2)cc1` as the compound, how does the outcome read?
A: The outcome was “inactive”.

Q: Which outcome does the source give for `CO[C@@H]1CN(C)C(=O)c2ccc(NC(=O)Nc3cccc(F)c3)cc2OC[C@H](C)NC[C@H]1C` here?
A: The outcome was “inactive”.

Q: For `CO[C@H]1CN(C)C(=O)c2ccc(NC(=O)c3cccc(Oc4ccccc4)c3)cc2OC[C@@H](C)NC[C@H]1C`, which outcome is on record?
A: The outcome was “inactive”.

Q: For `COc1ccc(-c2ccc3c(c2)[C@H]2[C@H](CCN2Cc2ccncc2)[C@@H](CO)N3)cc1`, which outcome is on record?
A: The outcome was “inactive”.

Q: For `CN1C(=O)c2cc(NC(=O)c3cccc(F)c3)ccc2OC[C@H]2O[C@H](CC(=O)NCC3CCCCC3)CC[C@H]21`, which outcome is on record?
A: Its outcome is “inactive”.

Q: With `CC(C)NC(=O)Nc1ccc2c(c1)C(=O)N(C)[C@H]1CC[C@H](CC(=O)Nc3ccccc3)O[C@H]1CO2` as the compound, how does the outcome read?
A: The outcome was “inactive”.

Q: For `CC(C)(C)[S@@](=O)N1Cc2cc(C(=O)N[C@@H]3CCN(Cc4ccccc4)C3)nc(-c3cccc(-c4ccncc4)c3)c2[C@H]1CCO`, which outcome is on record?
A: The outcome was “inactive”.

Q: Which outcome does the source give for `N#Cc1ccc(-c2ccc3c(c2)[C@H]2[C@H](CCN2C(=O)C2CCCC2)[C@H](CO)N3)cc1` here?
A: The outcome was “inactive”.

Q: For `COc1cccc(-c2ccc3c(c2)[C@@H]2[C@@H](CCN2S(=O)(=O)c2cn(C)cn2)[C@@H](CO)N3)c1`, which outcome is on record?
A: Its outcome is “inactive”.

Q: With `O=C(C[C@H]1CC[C@@H]2[C@H](COC[C@H](O)CN2Cc2cc(F)ccc2F)O1)N[C@@H]1CCN(Cc2ccccc2)C1` as the compound, how does the outcome read?
A: The outcome was “inactive”.

Q: For `COc1ccc2c3c([nH]c2c1)[C@H](CO)N(Cc1ccccc1)CC31CCN(CC2CC2)CC1`, which outcome is on record?
A: The outcome was “inactive”.

Q: For `COc1ccc2c3c([nH]c2c1)[C@@H](CO)N(Cc1nccs1)CC31CCN(Cc2nccs2)CC1`, which outcome is on record?
A: The outcome was “inactive”.

Q: Which outcome does the source give for `COc1ccc2c3c([nH]c2c1)[C@@H](CO)N(Cc1ccc(Cl)cc1)CC31CCN(Cc2nccs2)CC1` here?
A: The outcome was “inactive”.

Q: With `COc1cccc(CN2CC3(CCN(Cc4ccccn4)CC3)c3c([nH]c4cc(OC)ccc34)[C@@H]2CO)c1` as the compound, how does the outcome read?
A: Its outcome is “inactive”.

Q: Which outcome does the source give for `COc1ccc2c3c([nH]c2c1)[C@H](CO)N(Cc1ccncc1)CC31CN(Cc2ccc(-c3ccccn3)cc2)C1` here?
A: Its outcome is “inactive”.

Q: For `COc1ccc2c3c([nH]c2c1)[C@H](CO)N(Cc1ccc(F)cc1)CC31CCN(Cc2ccccn2)CC1`, which outcome is on record?
A: The outcome was “inactive”.

Q: Which outcome does the source give for `C[C@@H]1CN([C@H](C)CO)C(=O)c2cc(NC(=O)CCC(F)(F)F)ccc2O[C@H]1CN(C)C(=O)NC1CCCCC1` here?
A: Its outcome is “inactive”.

Q: For `O=C(C1CCCC1)N1CC[C@@H]2[C@H](CO)Nc3ccc(Br)cc3[C@@H]21`, which outcome is on record?
A: Its outcome is “inactive”.

Q: For `COc1ccc2c3c([nH]c2c1)[C@H](CO)N(Cc1ccccc1Cl)CC31CN(C(C)=O)C1`, which outcome is on record?
A: The outcome was “inactive”.

Q: Which outcome does the source give for `CC(C)(C)[S@@](=O)N1Cc2cc(C(=O)NC3CCC3)nc(-c3cccc(Br)c3)c2[C@H]1CCO` here?
A: Its outcome is “inactive”.

Q: For `C[C@@H]1CN([C@@H](C)CO)C(=O)c2cccc(NC(=O)Nc3cccc4ccccc34)c2O[C@H]1CN(C)C(=O)NC1CCCCC1`, which outcome is on record?
A: Its outcome is “inactive”.

Q: For `COc1ccc2c3c([nH]c2c1)[C@H](CO)N(Cc1ccccc1F)CC31CN(C(=O)C2CCC2)C1`, which outcome is on record?
A: The outcome was “inactive”.
